These results are taken from PubChem BioAssay AID720664 (National Center for Advancing Translational Sciences (NCATS), 2013).

Records with an inconclusive call do not appear. Active and inactive are the calls of the source. Calls follow the shape of the dose curve; as a rule, active = well fitted inhibition curve with a large enough effect; inconclusive = small, poorly fitted or top-dose-only effect; inactive = flat fitted curve, though single readings scatter.

The assay deals with Galactokinase (Homo sapiens) (UniProt P51570). Description: qHTS for Inhibitors of Human Galactokinase (GALK): SAR round 3. The following applies: ADP detection luminescence, 1 h; series mostly up to 57.5 µM; activity change, negative = inhibition: at the top concentration. From the text: Inherited deficiency of galactose-1-phosphate uridyltransferase (GALT) can result in a potentially lethal disorder called Classic Galactosemia (OMIM 230400). Several lines of evidence indicate that an elevated level of galactose-1-phosphate (gal-1-p), the product of galactokinase (GALK), is a major, if not sole, pathogenic mechanism in patients with classic galactosemia. Therefore, finding inhibitors of GALK is a potential novel therapy for this inherent metabolic disease and is the long term goal of this project. Active compounds observed in the qHTS GALK assay (AID: 1868) were cherry picked and re-screened for validation. GALK (provided by Kent Lai) was assayed using ATP and D-(+)-Galactose (Sigma-Aldrich cat# G0750) as substrates. Promega ADP-Glo technology was used to detect the ADP product formed after the kinase reaction. Kinase reactions with and without GALK were used as negative and positive controls together with Protein Tyrosine Phosphatase CD45 inhibitor (EMD Bioscience cat# 540215) which is shown to inhibit GALK activity. Decrease in activity corresponds to inhibition of the enzyme, the desired outcome for this assay. NIH Molecular Libraries Probe Production Network [MLPCN] NIH Chemical Genomics Center [NCGC] Grant: MH085689-01 PI Name: Kent Lai, University of Utah
Galactokinase (Homo sapiens), sequence (P51570 whole entry, looked up): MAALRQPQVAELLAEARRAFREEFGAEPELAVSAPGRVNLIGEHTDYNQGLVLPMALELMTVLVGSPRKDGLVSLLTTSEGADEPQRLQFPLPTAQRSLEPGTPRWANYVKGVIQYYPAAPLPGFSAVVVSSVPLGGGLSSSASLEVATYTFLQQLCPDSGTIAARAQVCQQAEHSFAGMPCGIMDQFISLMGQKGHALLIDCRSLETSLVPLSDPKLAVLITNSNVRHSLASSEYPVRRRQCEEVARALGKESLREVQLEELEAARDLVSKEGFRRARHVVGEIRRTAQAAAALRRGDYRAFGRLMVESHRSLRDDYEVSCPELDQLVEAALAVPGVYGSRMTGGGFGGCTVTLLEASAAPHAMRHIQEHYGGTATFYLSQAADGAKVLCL
Three uL/well of ATP-buffer solution (35 uM ATP, 20mM HEPES pH8.0, 5 mM MgCl2, 60 mM NaCl, 1 mM DTT, 0.01% BSA final concentration) was dispensed into 1536-well, assay plates (Greiner, solid white medium-binding plates) with Aurora Discovery BioRAPTR Flying Reagent Dispenser (FRD; Beckton-Dickenson). Compound and control solution (23 nL) was transferred to the assay plate using the Kalypsys 1536-pin tool apparatus. One uL/well GALK-galactose solution (5 nM GALK, 100 uM galactose, 20 mM HEPES pH8.0, 5 mM MgCl2, 60 mM NaCl, 1 mM DTT, 0.01% BSA final concentration) was then added using the FRD yielding a total kinase reaction volume of 4 uL/ well. After 1 hour of room temperature incubation, 4 uL Kinase-Glo Plus reagent was added for a final assay volume of 8 uL/well. Luminescence was detected with the ViewLux plate reader (Perkin Elmer, Waltham, MA) after 2 min incubation using a 1 sec exposure time and 2x binning.
`O=C(Nc1ncc([S+](=O)([O-])N2CCOCC2)s1)c1cccc(Br)c1`: the “activity change, negative = inhibition” value is -2.8% (inactive). Turning to `O=C1CCCC2=C1C(c1ncccc1Br)N=C(Nc1nc3ccccc3o1)N2` (stereo not given), the “activity change, negative = inhibition” value was -27.8% (inactive). Consider `CC1=C(C(=O)NC2CCCC2)C(c2[nH]ncc2Cl)N=C(Nc2nc3ccccc3o2)N1` (stereo not given), for which the “activity change, negative = inhibition” value is -7.46% (inactive). Consider `O=C1CCCC2=C1C(c1cccnc1Br)N=C(Nc1nc3ccccc3o1)N2` (stereo not given), for which the “activity change, negative = inhibition” value was -21.8% (inactive). On the same count and under the same terms, to `CC1=C(C(=O)n2ccc3ccccc32)C(c2ccccc2Br)N=C(Nc2nc3ccccc3o2)N1` (stereo not given) belongs -5.19% (inactive); to `O=C1CCCC2=C1C(c1ccccc1Cl)N=C(c1ccccn1)N2` (stereo not given), -3.03% (inactive). With `O=C1CCCC2=C1C(c1ccccc1)N=C(Nc1nc3ccccc3o1)N2` (stereo not given), the “activity change, negative = inhibition” value is -25% (inactive). The same measure, in the same setting: with `Cc1nc(CN=C2NC3=C(C(=O)CCC3)C(c3[nH]ncc3Cl)N2)cs1` (stereo not given) the figure was -0.394% (inactive); with `O=C1CCCC2=C1C1(CCCC1)N=C(Nc1nc3cc(Cl)ccc3o1)N2`, -24.4% (inactive); with `O=C1CCCC2N=C(Nc3nc4ccccc4o3)CC(c3ccccc3Cl)C12` (stereo not given), 3.86% (inactive).

On to `O=C1CCCC2=C1C(c1cccnc1Cl)N=C(Nc1nc3ccccc3o1)N2` (stereo not given), for which the “activity change, negative = inhibition” value was -21.4% (inactive). `CC1=C(C(=O)Nc2nc3ccccc3s2)C(c2[nH]ncc2Cl)N=C(Nc2nc3ccccc3o2)N1` (stereo not given): the “activity change, negative = inhibition” value is -9.72% (inactive). Regarding `O=C1CCCC2=C1C(c1[nH]ncc1Cl)N=C(Nc1nc3ccccc3s1)N2` (stereo not given), the “activity change, negative = inhibition” value is -4.86% (inactive). As for `O=c1cc(CN2CCCN(c3ccc(C(F)(F)F)cn3)CC2)nc2ccccn12`, the “activity change, negative = inhibition” value is -2.21% (inactive). The same measure, in the same setting: with `CNC(=O)C1=C(C)NC(Nc2nc3ccccc3o2)=NC12CCCC2` the figure was -15.1% (inactive); with `O=C1CCCC2=C1C(c1[nH]ncc1Cl)NC(=NCc1ccccn1)N2` (stereo not given), 1.69% (inactive). `O=C1CCCC2CC(Nc3nc4ccccc4o3)CC(c3ccccc3)C12` (stereo not given): the “activity change, negative = inhibition” value is -0.0792% (inactive).

`Cc1nc(Nc2nc3ccccc3o2)nc(-c2ccccc2Br)c1C(=O)NCc1ccccc1`: the “activity change, negative = inhibition” value was 2.91% (inactive). Still for that read-out and setting: with `CC1=C(C(=O)NC2CC2)C(c2[nH]ncc2Cl)N=C(Nc2nc3ccccc3o2)N1` (stereo not given) the figure was -24.1% (inactive); with `O=C1CCCC2=C1C(c1[nH]ncc1Cl)N=C(Nc1nc3ccc(Cl)cc3o1)N2` (stereo not given), -5.94% (inactive); with `O=C1CCCC2=C1C(c1[nH]ncc1Cl)N=C(Nc1nc3c(Cl)cccc3o1)N2` (stereo not given), -2.85% (inactive). For `O=C1CCCC2=C1C(c1[nH]ncc1Cl)NC(=NCc1cccnc1)N2` (stereo not given), the “activity change, negative = inhibition” value is -7.25% (inactive). On to `O=C(Nc1nnc(S(=O)(=O)N2CCOCC2)s1)c1cccc(Br)c1`, for which the “activity change, negative = inhibition” value is -11.9% (inactive). Same read-out and setting: to `O=C1CCCC2=C1C(c1[nH]ncc1Cl)N=C(Nc1nc3cc(Cl)ccc3o1)N2` (stereo not given) belongs 3.78% (inactive). The same measure, in the same setting: to `O=C1CCCC2=C1C(c1[nH]ncc1Cl)NC(=NCc1ccccc1)N2` (stereo not given) belongs 1.45% (inactive); to `O=C1CCCC2=C1C(c1cccc(Cl)c1)N=C(Nc1nc3ccccc3o1)N2` (stereo not given), -2.3% (inactive). Consider `O=C1CCCC2=C1C1(CCSCC1)N=C(Nc1nc3ccccc3o1)N2`, for which the Potency was 3.43 µM (active). In the case of `O=C1CCCC2=C1C(c1ccncc1Cl)N=C(Nc1nc3ccccc3o1)N2` (stereo not given), the Potency was 19.3 µM (active). Turning to `COC(=O)c1ccccc1NC(=O)c1ccccc1OC(F)F`, the “activity change, negative = inhibition” value is 0.981% (inactive). For `CC1=C(C(=O)NC2CC2)C(c2nn(C)cc2Cl)N=C(Nc2nc3ccccc3o2)N1` (stereo not given), the “activity change, negative = inhibition” value is -29.6% (inactive). Still for that read-out and setting: to `O=C1CCCC2=C1C1(CCCC1)N=C(Nc1nc3cc(-c4ccccc4)ccc3o1)N2` belongs -10.9% (inactive); to `O=C1C2=C(CN1Cc1ccccc1)NC(Nc1nc3ccccc3o1)=NC2c1ccccc1Cl` (stereo not given), -1.63% (inactive). As for `O=C1CCCC2=C1C(c1[nH]ncc1Cl)NC(=NCCc1cccnc1)N2` (stereo not given), the “activity change, negative = inhibition” value is 1.96% (inactive). The same measure, in the same setting: to `O=C1CCCC2=C1C(c1[nH]ncc1Cl)N=C(c1nc3ccccc3o1)N2` (stereo not given) belongs 1.55% (inactive); to `O=C1CCCC2=C1C(c1cccc(C(F)(F)F)c1)N=C(Nc1nc3ccccc3o1)N2` (stereo not given), -8.12% (inactive); to `COc1ccc(C2N=C(Nc3nc4ccccc4o3)NC3=C2C(=O)CCC3)cc1` (stereo not given), -7.29% (inactive). Regarding `O=C1CCCC2=C1C(c1[nH]ncc1Cl)N=C(Nc1nc3cc([S+](=O)([O-])N4CCOCC4)ccc3o1)N2` (stereo not given), the “activity change, negative = inhibition” value was -1.21% (inactive). For `O=C1CCCC2=C1C(c1ccccc1Cl)N=C(Nc1ncc(-c3ccccc3)o1)N2` (stereo not given), the “activity change, negative = inhibition” value is 8.02% (inactive). For the compound `O=C1CCCC2=C1C(c1[nH]ncc1Cl)NC(=NCc1nccs1)N2` (stereo not given), the “activity change, negative = inhibition” value is 3.63% (inactive).

Consider `CC1=C(C(=O)Nc2nc3ccccc3s2)C2(CCCC2)N=C(Nc2nc3ccccc3o2)N1`, for which the “activity change, negative = inhibition” value is -10.2% (inactive).
